# According to PubChem BioAssay (NCI):
# About 79,000 compounds went through this panel and 15% of them were active in at least one assay; those are over-represented in the sample as a whole. A number with no mark means an inactive call. The source made the active and inactive calls. Cut-off read from the data, not from the text of the source: active = growth inhibition above about 70%; inactive = the rest.
# Key:
# [1] = NCI Yeast Anticancer Drug Screen. Data for the rad52 strain (AID 147);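 note: 0% = growth of vehicle-treated control cultures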; details: S. cerevisiae rad52 mutant growth inhibition, active compounds read high
# Procedure, shortened: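 Measured: yeast growth inhibition. System: strain with a defined DNA damage repair alteration. Reference: vehicle-treated control cultures.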
# [2] = NCI Yeast Anticancer Drug Screen. Data for the wt1 strain (AID 149);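 note: 0% = growth of vehicle-treated wt1 cultures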; details: S. cerevisiae wt1 strain (SPY 50644) growth inhibition, active compounds read high
# Procedure, shortened: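 Vehicle-normalised growth inhibition; strain wt1; compound exposure.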
# [3] = NCI Yeast Anticancer Drug Screen. Data for the rad50EPP+ strain (AID 151);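 note: 0% = growth of vehicle-treated control cultures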; details: S. cerevisiae rad50 mutant strain, active compounds read high
# Procedure, shortened: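 One strain with a rad50 alteration (rad50EPP+) was compound-treated, its growth then compared to that of vehicle controls.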
# [4] = NCI Yeast Anticancer Drug Screen. Data for the rad50 strain (AID 155);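 note: 0% = growth of vehicle-only cultures of the same strain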; details: S. cerevisiae rad50 strain growth inhibition, active compounds read high
# Procedure, shortened: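 A DNA repair-deficient yeast mutant serves as the test organism; compound-induced growth inhibition is calculated against vehicle-treated cells.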
# [5] = NCI Yeast Anticancer Drug Screen. Data for the mec2-1 strain (AID 157); details: S. cerevisiae mec2-1 strain, active compounds read high
# Procedure, shortened: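 Test agents were screened against the mec2-1 yeast strain, with defined DNA repair or cell cycle alteration. Growth was scored as inhibition against vehicle-only controls.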
# [6] = NCI Yeast Anticancer Drug Screen. Data for the rad14 strain (AID 159);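 note: 0% = growth of vehicle-treated control cultures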; details: S. cerevisiae rad14 strain growth inhibition, active compounds read high
# Procedure, shortened: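 Vehicle-treated cultures served as the baseline for growth inhibition of a DNA repair-mutant yeast strain exposed to each compound.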
# [7] = NCI Yeast Anticancer Drug Screen. Data for the sgs1 mgt1 strain (AID 161);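 note: 0% = growth of cultures given vehicle only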; details: S. cerevisiae sgs1 mgt1 strain, active compounds read high
# Procedure, shortened: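 Test agents were incubated with a DNA-repair-mutant yeast strain. Growth was then read and compared against vehicle-treated controls.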
# [8] = NCI Yeast Anticancer Drug Screen. Data for the cln2 rad14 strain (AID 165);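 note: 0% = growth equal to vehicle treated cultures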; details: S. cerevisiae cln2 rad14 strain, active compounds read high
# Procedure, shortened: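 Growth of compound-exposed yeast (cln2 rad14 genotype) measured and expressed as inhibition relative to vehicle.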
# [9] = NCI Yeast Anticancer Drug Screen. Data for the bub3 strain (AID 167); details: S. cerevisiae bub3 mutant strain, active compounds read high
# Procedure, shortened: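 Inhibition values come from growth of compound-treated mutant yeast normalised to vehicle-treated controls.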
# [10] = NCI Yeast Anticancer Drug Screen. Data for the wt2 strain (AID 169);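 note: 0% = growth of vehicle-treated yeast cultures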; details: S. cerevisiae wt2 strain growth inhibition, active compounds read high
# Procedure, shortened: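 Genetically defined yeast strains from a DNA-repair/cell-cycle panel were used. Compound-exposed yeast growth was measured, and the inhibition was calculated relative to vehicle treatment.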
# [11] = NCI Yeast Anticancer Drug Screen. Data for the mlh1 strain (AID 171);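 note: 0% = growth of vehicle-treated control cultures of the same strain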; details: S. cerevisiae mlh1 strain growth inhibition, active compounds read high
# Procedure, shortened: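 Here the genetically defined yeast mutant is grown with each compound, and the extent to which its growth falls below that of vehicle-exposed cells is reported.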
# [12] = NCI Yeast Anticancer Drug Screen. Data for the mlh1 rad18 strain (AID 175); details: S. cerevisiae mlh1 rad18 strain growth inhibition, active compounds read high
# Procedure, shortened: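 In this whole-cell yeast screen, a strain with altered DNA damage repair is challenged with compound, and its growth is measured against matched vehicle-treated controls.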
# [13] = NCI Yeast Anticancer Drug Screen. Data for the rad18 strain (AID 177); details: S. cerevisiae rad18 mutant growth inhibition, active compounds read high
# Procedure, shortened: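 Screen uses a yeast strain with a defined lesion in DNA damage repair; compound effect is read as loss of growth compared to untreated vehicle cultures.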
# [14] = NCI Yeast Anticancer Drug Screen. Data for the CLN2oe strain (AID 163);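 note: 0% = growth of vehicle-only control cultures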; details: S. cerevisiae CLN2oe strain, active compounds read high
# Procedure, shortened: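 Here, growth inhibition in a cell-cycle-altered yeast strain after compound exposure was quantified against vehicle control growth.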
# [15] = at 5.0 µM (retest, dose inferred, filed as 0.5)
# [16] = at 50.0 µM (retest, dose inferred, filed as 5.0)
structure (smiles),measurement,setting,value
Cn1c(=O)c2ccccc2c2ccccc21,growth inhibition,[1]; at 1.2 µM,-2%
same,growth inhibition,[1]; at 3.7 µM,9%
same,growth inhibition,[1]; at 11.0 µM,32%
same,growth inhibition,[1]; at 33.0 µM,88% (active)
same,growth inhibition,[1]; at 100.0 µM,96% (active)
same,growth inhibition,[2]; at 1.2 µM,-5%
same,growth inhibition,[2]; at 3.7 µM,-8%
same,growth inhibition,[2]; at 11.0 µM,-10%
same,growth inhibition,[2]; at 33.0 µM,11%
same,growth inhibition,[2]; at 100.0 µM,21%
same,growth inhibition,[3]; at 1.2 µM,0%
same,growth inhibition,[3]; at 3.7 µM,19%
same,growth inhibition,[3]; at 11.0 µM,52%
same,growth inhibition,[3]; at 33.0 µM,87% (active)
same,growth inhibition,[3]; at 100.0 µM,91% (active)
same,growth inhibition,[4]; at 1.2 µM,-3%
same,growth inhibition,[4]; at 3.7 µM,4%
same,growth inhibition,[4]; [15],-132%
same,growth inhibition,[4]; at 11.0 µM,41%
same,growth inhibition,[4]; at 33.0 µM,91% (active)
same,growth inhibition,[4]; [16],84% (active)
same,growth inhibition,[4]; at 50.0 µM,97% (active)
same,growth inhibition,[4]; at 100.0 µM,94% (active)
same,growth inhibition,[5]; at 1.2 µM,0%
same,growth inhibition,[5]; at 3.7 µM,0%
same,growth inhibition,[5]; [15],-45%
same,growth inhibition,[5]; at 11.0 µM,11%
same,growth inhibition,[5]; at 33.0 µM,26%
same,growth inhibition,[5]; [16],5%
same,growth inhibition,[5]; at 50.0 µM,75.1% (active)
same,growth inhibition,[5]; at 100.0 µM,52%
same,growth inhibition,[6]; at 1.2 µM,0%
same,growth inhibition,[6]; at 3.7 µM,2%
same,growth inhibition,[6]; at 11.0 µM,15%
same,growth inhibition,[6]; at 33.0 µM,39%
same,growth inhibition,[6]; at 100.0 µM,63%
same,growth inhibition,[7]; [15],-64%
same,growth inhibition,[7]; [16],35%
same,growth inhibition,[7]; at 50.0 µM,84.9% (active)
same,growth inhibition,[8]; [15],-54%
same,growth inhibition,[8]; [16],-6%
same,growth inhibition,[8]; at 50.0 µM,70.5% (active)
same,growth inhibition,[9]; at 1.2 µM,-5%
same,growth inhibition,[9]; at 3.7 µM,-2%
same,growth inhibition,[9]; [15],-69%
same,growth inhibition,[9]; at 11.0 µM,5%
same,growth inhibition,[9]; at 33.0 µM,29%
same,growth inhibition,[9]; [16],5%
same,growth inhibition,[9]; at 50.0 µM,85.8% (active)
same,growth inhibition,[9]; at 100.0 µM,51%
same,growth inhibition,[10]; at 1.2 µM,-1%
same,growth inhibition,[10]; at 3.7 µM,-1%
same,growth inhibition,[10]; at 11.0 µM,-2%
same,growth inhibition,[10]; at 33.0 µM,21%
same,growth inhibition,[10]; at 100.0 µM,50%
same,growth inhibition,[11]; at 1.2 µM,8%
same,growth inhibition,[11]; at 3.7 µM,-5%
same,growth inhibition,[11]; at 11.0 µM,4%
same,growth inhibition,[11]; at 33.0 µM,46%
same,growth inhibition,[11]; at 100.0 µM,59%
same,growth inhibition,[12]; [15],-114%
same,growth inhibition,[12]; [16],36%
same,growth inhibition,[12]; at 50.0 µM,96.3% (active)
same,growth inhibition,[13]; at 1.2 µM,2%
same,growth inhibition,[13]; at 3.7 µM,5%
same,growth inhibition,[13]; at 11.0 µM,31%
same,growth inhibition,[13]; at 33.0 µM,83% (active)
same,growth inhibition,[13]; at 100.0 µM,91% (active)
N#CN=Nc1cc(Cl)c(N=NC#N)cc1Cl,growth inhibition,[1]; at 1.2 µM,-27%
same,growth inhibition,[1]; at 3.7 µM,-19%
same,growth inhibition,[1]; at 11.0 µM,-18%
same,growth inhibition,[1]; at 33.0 µM,2%
same,growth inhibition,[1]; at 100.0 µM,68%
same,growth inhibition,[2]; at 1.2 µM,-6%
same,growth inhibition,[2]; at 3.7 µM,-5%
same,growth inhibition,[2]; at 11.0 µM,-6%
same,growth inhibition,[2]; at 33.0 µM,-3%
same,growth inhibition,[2]; at 100.0 µM,47%
same,growth inhibition,[3]; at 1.2 µM,-4%
same,growth inhibition,[3]; at 3.7 µM,-3%
same,growth inhibition,[3]; at 11.0 µM,6%
same,growth inhibition,[3]; at 33.0 µM,31%
same,growth inhibition,[3]; at 100.0 µM,79% (active)
same,growth inhibition,[4]; at 1.2 µM,-15%
same,growth inhibition,[4]; at 3.7 µM,-8%
same,growth inhibition,[4]; [15],-22%
same,growth inhibition,[4]; at 11.0 µM,-7%
same,growth inhibition,[4]; at 33.0 µM,3%
same,growth inhibition,[4]; [16],64%
same,growth inhibition,[4]; at 50.0 µM,83.8% (active)
same,growth inhibition,[4]; at 100.0 µM,55%
same,growth inhibition,[5]; at 1.2 µM,-14%
same,growth inhibition,[5]; at 3.7 µM,-17%
same,growth inhibition,[5]; [15],12%
same,growth inhibition,[5]; at 11.0 µM,-18%
same,growth inhibition,[5]; at 33.0 µM,-3%
same,growth inhibition,[5]; [16],87% (active)
same,growth inhibition,[5]; at 50.0 µM,46%
same,growth inhibition,[5]; at 100.0 µM,78% (active)
same,growth inhibition,[6]; at 1.2 µM,1%
same,growth inhibition,[6]; at 3.7 µM,4%
same,growth inhibition,[6]; at 11.0 µM,11%
same,growth inhibition,[6]; at 33.0 µM,32%
same,growth inhibition,[6]; at 100.0 µM,85% (active)
same,growth inhibition,[7]; [15],-5%
same,growth inhibition,[7]; [16],-4%
same,growth inhibition,[7]; at 50.0 µM,60.2%
same,growth inhibition,[14]; at 1.2 µM,-25%
same,growth inhibition,[14]; at 3.7 µM,-6%
same,growth inhibition,[14]; at 11.0 µM,-6%
same,growth inhibition,[14]; at 33.0 µM,-8%
same,growth inhibition,[14]; at 100.0 µM,67%
same,growth inhibition,[8]; [15],33%
same,growth inhibition,[8]; [16],55%
same,growth inhibition,[8]; at 50.0 µM,20.6%
same,growth inhibition,[9]; at 1.2 µM,-19%
same,growth inhibition,[9]; at 3.7 µM,2%
same,growth inhibition,[9]; [15],-1%
same,growth inhibition,[9]; at 11.0 µM,-7%
same,growth inhibition,[9]; at 33.0 µM,25%
same,growth inhibition,[9]; [16],96% (active)
same,growth inhibition,[9]; at 50.0 µM,43.8%
same,growth inhibition,[9]; at 100.0 µM,88% (active)
same,growth inhibition,[10]; at 1.2 µM,2%
same,growth inhibition,[10]; at 3.7 µM,1%
same,growth inhibition,[10]; at 11.0 µM,0%
same,growth inhibition,[10]; at 33.0 µM,3%
same,growth inhibition,[10]; at 100.0 µM,30%
same,growth inhibition,[11]; at 1.2 µM,22%
same,growth inhibition,[11]; at 3.7 µM,10%
same,growth inhibition,[11]; at 11.0 µM,12%
same,growth inhibition,[11]; at 33.0 µM,29%
same,growth inhibition,[11]; at 100.0 µM,87% (active)
same,growth inhibition,[12]; [15],-10%
same,growth inhibition,[12]; [16],98% (active)
same,growth inhibition,[12]; at 50.0 µM,38.2%
same,growth inhibition,[13]; at 1.2 µM,-8%
same,growth inhibition,[13]; at 3.7 µM,-16%
same,growth inhibition,[13]; at 11.0 µM,-11%
same,growth inhibition,[13]; at 33.0 µM,14%
same,growth inhibition,[13]; at 100.0 µM,82% (active)
